Results as given in PubChem BioAssay (Tox21).
Inconclusive results are not listed. Calls of active or inactive are those of the source. Calls come from the whole dose curve.

The molecules below were run against Vitamin D3 receptor (Homo sapiens) (UniProt P11473) (assay: qHTS assay to identify small molecule agonists of the vitamin D receptor (VDR) signaling pathway (AID 743222)). Details: HEK293T VDR-UAS-bla, beta-lactamase FRET ratio, 16 h; series mostly up to 63.5 µM.
Sequence of Vitamin D3 receptor (Homo sapiens) (P11473 whole entry, looked up): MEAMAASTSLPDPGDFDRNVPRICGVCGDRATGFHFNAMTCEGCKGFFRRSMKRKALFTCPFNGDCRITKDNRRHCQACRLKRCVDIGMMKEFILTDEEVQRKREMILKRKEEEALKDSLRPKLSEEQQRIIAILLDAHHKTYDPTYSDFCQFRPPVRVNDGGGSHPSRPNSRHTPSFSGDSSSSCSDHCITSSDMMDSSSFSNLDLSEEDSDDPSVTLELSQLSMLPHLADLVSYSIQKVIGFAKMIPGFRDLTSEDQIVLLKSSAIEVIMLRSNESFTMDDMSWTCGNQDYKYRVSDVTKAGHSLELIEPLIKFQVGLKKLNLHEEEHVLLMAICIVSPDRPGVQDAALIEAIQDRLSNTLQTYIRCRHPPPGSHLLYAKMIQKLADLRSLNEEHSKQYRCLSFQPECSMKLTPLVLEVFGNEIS
Description: National Center for Advancing Translational Sciences [NCATS]
NIH Chemical Genomics Center [NCGC]
U.S. Environmental Protection Agency [EPA]
National Institutes of Environmental Health Sciences [NIEHS]
National Toxicology Program [NTP]
U.S. Food and Drug Administration [FDA]
The vitamin D receptor (VDR), a member of nuclear hormone receptor superfamily, plays a critical role in calcium homeostasis and bone metabolism. It is also involved in cell differentiation and growth, and thrombogenicity.
Tox21 Assay Protocol Summary:
VDR-bla cells were dispensed at 2,000 cells/6 uL/well into black wall/clear-bottom 1536-well plates using a Multidrop Combi (Thermo Fisher Scientific, Waltham, MA) dispenser. After the assay plates were incubated at a 37C and 5% CO2 for 4 h, 23 nL of compounds dissolved in DMSO, positive controls or DMSO only was transferred to the assay plate by a Pintool station (Kalypsys, San Diego, CA). The plates were incubated at 37C and 5% CO2 for 16 h. After 1 uL of LiveBLAzerTM B/G FRET substrate was added using a Bioraptr Flying Reagent Dispenser (FRD) workstation (Beckman Coulter, Indianapolis, IN, USA), the plates were incubated at room temperature for 2 h, and fluorescence intensity was measured by an Envision plate reader (PerkinElmer, Shelton, CT).
`OC(CCl)CCl` was tested, and the outcome was “inactive”.
For `COc1ccccc1/C=C/C=O`, the outcome was “inactive”.
With `COc1cc([C@@H]2c3cc4c(cc3[C@H](O)[C@H]3COC(=O)[C@H]23)OCO4)cc(OC)c1OC` the outcome was “inactive”.
`CCCCCCCCCCCO` was tested, and the outcome was “inactive”.
`CCC(C)OC(=O)c1ccc(O)cc1` (stereo not given) was tested, and the outcome was “inactive”.
For `C=C(C)C(=O)OCCOC(=O)C(=C)C`, the outcome was “inactive”.
In the case of `COc1ccc(C(=O)CC(=O)c2ccc(C(C)(C)C)cc2)cc1`, the outcome is reported as “inactive”.
`CCCCC/C=C/C=C/C=O` was tested, and the outcome was “inactive”.
For `C#C[C@]1(O)CC[C@H]2[C@@H]3CCc4cc(OC)ccc4[C@H]3CC[C@@]21C`, the outcome was “inactive”.
`CCCCOCCOCCO` was tested, and the outcome was “inactive”.
In the case of `CC(C)CC(C)(O)C#CC(C)(O)CC(C)C` (stereo not given), the outcome is reported as “inactive”.
For `Cc1ccc(C)c(O)c1C`, the outcome was “inactive”.
`CCCCNS(=O)(=O)c1ccccc1` was tested, and the outcome was “inactive”.
In the case of `O=C(COc1ccc(Cl)cc1)N1CCN(Cc2ccc3c(c2)OCO3)CC1`, the outcome is reported as “inactive”.
With `O=CCc1ccccc1` the outcome was “inactive”.
With `CC(=O)c1ccccn1` the outcome was “inactive”.
In the case of `CC(C)(C)NC(=O)[C@H]1CC[C@H]2[C@@H]3CC[C@H]4NC(=O)C=C[C@]4(C)[C@H]3CC[C@]12C`, the outcome is reported as “inactive”.
With `CN(C)c1nc(N(C)C)nc(N(C)C)n1` the outcome was “inactive”.
`O=C(c1ccccc1)c1ccccc1O` was tested, and the outcome was “inactive”.
For `Nc1ccccc1N`, the outcome was “inactive”.
For `Nc1ccc(S(=O)(=O)Nc2cnc3ccccc3n2)cc1`, the outcome was “inactive”.
With `C=CC(C)(CCC=C(C)C)OC(C)=O` (stereo not given) the outcome was “inactive”.
`CCCCC(CC)COP(=O)(OCC(CC)CCCC)OCC(CC)CCCC` (stereo not given) was tested, and the outcome was “inactive”.
`Cc1cccc(N(C)C(=S)Oc2ccc3ccccc3c2)c1` was tested, and the outcome was “inactive”.
With `COC(=O)c1ccccc1` the outcome was “inactive”.
In the case of `CC(C)Oc1ccc2c(=O)c(-c3ccccc3)coc2c1`, the outcome is reported as “inactive”.
In the case of `COC(=O)Nc1nc2ccc(S(=O)c3ccccc3)cc2[nH]1` (stereo not given), the outcome is reported as “inactive”.
For `O=C(/C=C/C=C/c1ccc2c(c1)OCO2)N1CCCCC1`, the outcome was “inactive”.
With `CN1C(C(=O)Nc2ccccn2)=C(O)c2ccccc2S1(=O)=O` the outcome was “inactive”.
For `Nc1ncn([C@@H]2O[C@H](CO)[C@@H](O)[C@H]2O)c(=O)n1`, the outcome was “inactive”.
In the case of `O=CCCCC=O`, the outcome is reported as “inactive”.
With `c1ccc(Nc2ccccc2)cc1` the outcome was “inactive”.
In the case of `NC=O`, the outcome is reported as “inactive”.
`O=S(=O)(O)c1ccc(O)cc1` was tested, and the outcome was “inactive”.
For `Cc1cccc([N+](=O)[O-])c1C`, the outcome was “inactive”.
For `CC(=O)C1(C)CC2=C(CCCC2(C)C)CC1C` (stereo not given), the outcome was “inactive”.
With `CC(C)OC(=O)C(C)(C)Oc1ccc(C(=O)c2ccc(Cl)cc2)cc1` the outcome was “inactive”.
`O=Cc1ccccc1O` was tested, and the outcome was “inactive”.
In the case of `OCCO`, the outcome is reported as “inactive”.
In the case of `CCC(C)CO` (stereo not given), the outcome is reported as “inactive”.
